The entries come from a sample that favours hits as a whole.
NSD2 inh: blocks human NSD2 histone methyltransferase activity; O96028; NSD2-SET H3K36me1 DELFIA fluorescence, biochemical; inhibition, % at 12.5 µM; 0.07% of 44,000 active; in the data active = inhibition above about 54%, passing the limit was not always enough;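 also: inhibitors reduce the monomethyl H3K36 fluorescence signal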
Starred values were filed as active, the others as inactive.

SMILES | NSD2 inh
COC(=O)C(C(CO)Cc1ccc(O)c(OC)c1)C(O)c1ccc(O)c(OC)c1 (stereo unspecified) | 0
Cc1cc2ccccc2n2c(SCC(=O)NCc3ccco3)nnc12 | 25
O=C(O)CCCCCC(=O)N/N=C/c1cccnc1 | 0
COc1ccc(/C=N/NC(=O)CCCCC(=O)NO)cc1 | 1
C=CCn1c2ccccc2c2nnc(SCc3ccccc3F)nc21 | 11
Cn1c(=O)c2[nH]c(-c3ccc(Cl)cc3)c(O)c2n(C)c1=O | 2
O=C(NC1CCN(Cc2ccccc2)CC1)c1ccc(NS(=O)(=O)c2cccs2)cc1 | 3
CC1(C)[C@H]2CC=C(/C=N\NC(=O)CCCCCC(=O)Nc3ccccc3O)[C@@H]1C2 | -6
CC(C)c1cc2c(cc1O)[C@@]1(C(=O)O)CCCC(C)(C)C1CC2 (stereo partly specified) | 1
CC1=CC=C(C=O)C(C)(C)C1OC(=O)/C=C(\C)CO (stereo unspecified) | 1
CC1(C)CC[C@]2(C(=O)O[C@@H]3O[C@H](CO)[C@@H](O)[C@H](O)[C@H]3O)CC[C@]3(C)C(=CCC4[C@@]5(C)C[C@@H](O)[C@H](O)[C@@](C)(CO)C5[C@H](O)C[C@]43C)C2C1 (stereo partly specified) | 17
COc1ccc([C@H]2C[C@H]3C(Br)=CC2C(=O)[C@]32CO2)cc1 | 0
CC1(C)CC[C@]2(C(=O)O[C@@H]3O[C@H](CO)[C@@H](O)[C@H](O)[C@H]3O)CC[C@]3(C)C(=CCC4[C@@]5(C)C[C@@H](O)[C@H](O)[C@@](C)(CO)C5[C@H](O)C[C@]43C)C2[C@@H]1O (stereo partly specified) | 62*
COC(=O)C(CC(=O)c1ccc(Br)cc1)n1cncn1 (stereo unspecified) | -4
N#Cc1cccc(NCCN2CCNC2=O)n1 | -9
NC(=O)[C@@H]1[C@H]2C(=O)O[C@H](c3ccccc3)[C@H](c3ccccc3)N2[C@H](c2ccccc2OCCO)[C@@]12C(=O)Nc1ccc(C#CC3(O)CCCCCC3)cc12 | -2
COC(=O)C1=COC(OC2OC(CO)C(O)C(O)C2O)C2C1C=CC2(O)CO (stereo unspecified) | 60*
O=C(NCc1nc2ccccc2[nH]1)C1=C[C@@H](c2coc3ccccc3c2=O)C[C@@H](OCc2ccc(CO)cc2)O1 | -2
CCn1c(O)c(/C=C2/C=CC=N2)c(=O)[nH]c1=S | 22
COCCOC(=O)N1C(=O)[C@@]2(c3cc(C#CC4=CCCCC4)ccc31)[C@H](C(=O)N1CCN(c3ncccn3)CC1)[C@H]1C(=O)O[C@H](c3ccccc3)[C@H](c3ccccc3)N1[C@@H]2c1ccc(O)cc1 | 3
CCN(CC)c1ccc(/C=N/NC(=O)c2ccc(C(=O)NO)cc2)c(O)c1 | 11
COc1cc(/C=N/NC(=O)c2ccc(C(=O)NO)cc2)cc(OC)c1OC | 1
COc1cc(/C=C/C=N/NC(=O)CCCCCCC(=O)Nc2ccccc2O)ccc1O | -4
CC(=O)NC(=O)C1C=C2c3ccccc3C=CC2OC1=Nc1ccc(C)cc1 (stereo unspecified) | 10
CC1(C)[C@H](O)CC[C@@]2(C)[C@@H]3CC[C@](C)(C(O)CO)CC3=CC[C@H]12 (stereo partly specified) | -2
CC1(C)Cc2c(sc3c2c(=O)n(Cc2ccccc2)c2nnc(SCC(=O)c4ccc(Br)cc4)n32)CO1 | 8
COc1cccc2c1oc(=O)c1c(NC(C)=O)nc(-c3cccs3)nc12 | -3
CC(C)=CCc1cc(O[C@@H]2O[C@H](CO)[C@@H](O)[C@H](O)[C@H]2O)cc(CC=C(C)C)c1C(O)C(=O)O (stereo partly specified) | 61*
O=C(N/N=C/c1cc(Cl)cc(Cl)c1O)c1ccccn1 | -5
